Sampled rows, rich in hits. Any-hit rate of the full collection: about 2.8%.
Pol beta inh – DNA polymerase beta (human) inhibition; Pol beta primer extension/strand displacement, fluorescence kinetic; Potency, µM (doses to about 114 µM), for the others: at the highest dose activity change, negative = inhibition, usual class: inhibitors; 1.3% of 340,000 active; AID 485314; note: potency is the fitted concentration of half-maximal effect; % is set by controls: 0 for no effect and ±100 for the full control effect
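Reaction started by 50 nM substrate onto compound-treated Pol beta (10 nM, 15 min preincubation, room temperature); plates read at 0 min and 10 min. Normalized concentration-effect data fitted by four-parameter Hill equation.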
POLI inh – DNA polymerase iota (human) inhibition. Pol iota fluorescent replication assay, 10 min. Potency, µM (top dose mostly 115 µM), inactives show at the top dose activity, negative = inhibition, actives largely listed as inhibitors. 1% of 390,000 active; note: potency is the fitted concentration of half-maximal effect
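Fluorescent replication assay read twice, at 0 min and 10 min after adding 50 nM (final) substrate. Enzyme (10 nM) and compounds were first incubated 15 min at room temperature; enzyme-free buffer wells were negative controls.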
PI5P4K alpha inh – blocks human PI5P4K alpha kinase activity; PI5P4Kalpha enzyme, ADP-Glo luminescence, 60 min; hits give low values; 1.2% of 330,000 active; max response, %; AID 652105; active = max response of -50% or lower; inconclusive = between -30% and -50%; inactive = -30% or higher; note: value at the top dose of about 77 µM; % is set by controls: 0 for no effect and ±100 for the full control effect
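Reactions run in 0.038 M HEPES pH 7.4, 0.28 mM EGTA, 0.1% CHAPS and 5% DMSO, with PI5P4Kalpha, substrate, compound and 5 microM ATP final, one hour at room temperature. Readout is ADP-Glo luminescence.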
Pol eta inh-1 – inhibitors of human DNA polymerase eta; Q9Y253; recombinant Pol eta, fluorescent DNA replication assay; Potency, µM (titrated, usually from 114 µM), for inactives: at the highest dose activity change, negative = inhibition, hits mostly inhibitors; 1.2% of 390,000 active; note: potency is the fitted concentration of half-maximal effect; % is set by controls: 0 for no effect and ±100 for the full control effect
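Pol eta at 10 nM preincubated with compounds 15 min at room temperature; reaction started with fluorescent substrate (50 nM final) and read kinetically at 0 and 10 min.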
WRN helicase inh – blocks human WRN helicase | Q14191 | WRN helicase unwinding, fluorescent forked duplex, kinetic | Potency, µM (highest dose often 114 µM), inactives show top-dose activity change, negative = inhibition, usual class: inhibitors | 0.46% of 360,000 active | AID 651768; note: potency is the fitted concentration of half-maximal effect; % is set by controls: 0 for no effect and ±100 for the full control effect; nearly all actives have a fitted effect of over 55% in size
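Fluorescence dequenching readout, ex 525 nm/em 598 nm, kinetic mode: forked duplex DNA (100 nM final) with adjacent fluorophore and quencher unwound by WRN (20 nM final) with 2 mM ATP. Compound preincubation 15 min, room temperature.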
Pol kappa inh-1 – DNA polymerase kappa (human) inhibition. Q9UBT6. 0.53% of 400,000 active. Potency, µM (series often up to 107 µM), for inactives: at the highest dose activity, negative = inhibition, usual class: inhibitors. purified Pol kappa, fluorescent DNA synthesis assay, 10 min; note: potency is the fitted concentration of half-maximal effect; % is set by controls: 0 for no effect and ±100 for the full control effect
Target sequence (Q9UBT6 whole entry, looked up): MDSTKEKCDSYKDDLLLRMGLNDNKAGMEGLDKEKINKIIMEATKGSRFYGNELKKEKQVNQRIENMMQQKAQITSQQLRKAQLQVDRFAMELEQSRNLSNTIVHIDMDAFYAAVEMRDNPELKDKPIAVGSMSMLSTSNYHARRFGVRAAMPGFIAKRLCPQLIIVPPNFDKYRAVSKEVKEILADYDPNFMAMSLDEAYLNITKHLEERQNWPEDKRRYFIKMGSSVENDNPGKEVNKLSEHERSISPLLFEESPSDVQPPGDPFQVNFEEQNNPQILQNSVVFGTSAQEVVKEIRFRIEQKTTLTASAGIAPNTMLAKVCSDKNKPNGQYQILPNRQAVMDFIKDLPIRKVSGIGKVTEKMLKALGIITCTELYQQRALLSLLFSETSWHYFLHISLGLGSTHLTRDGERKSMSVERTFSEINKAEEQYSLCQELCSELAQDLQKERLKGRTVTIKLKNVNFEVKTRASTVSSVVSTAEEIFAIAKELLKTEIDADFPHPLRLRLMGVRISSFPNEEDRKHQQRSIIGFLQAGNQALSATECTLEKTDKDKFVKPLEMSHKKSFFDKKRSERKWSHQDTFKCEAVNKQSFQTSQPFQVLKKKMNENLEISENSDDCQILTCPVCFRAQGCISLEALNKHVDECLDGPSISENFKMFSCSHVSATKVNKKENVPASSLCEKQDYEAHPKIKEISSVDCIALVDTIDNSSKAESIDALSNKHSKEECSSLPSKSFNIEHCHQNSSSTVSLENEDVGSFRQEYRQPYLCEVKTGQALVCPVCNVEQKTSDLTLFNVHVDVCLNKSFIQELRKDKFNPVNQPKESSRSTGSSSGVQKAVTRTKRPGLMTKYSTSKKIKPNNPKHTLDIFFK
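Readout: fluorescence, taken kinetically at 0 and 10 min. Conditions: 10 nM Pol kappa, 15 min RT compound preincubation, 50 nM substrate final. Controls: enzyme-free buffer wells.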
PGK validate – validation of Trypanosoma brucei phosphoglycerate kinase inhibitors. 79% of 500 active. Potency, µM (series often up to 57.5 µM), inactives show at the highest dose activity change, negative = inhibition, most hits filed as inhibitors. shares compounds with Pol kappa inh-1. TbPGK coupled GAPDH assay, Kinase-Glo luminescence; note: potency is the fitted concentration of half-maximal effect; % is set by controls: 0 for no effect and ±100 for the full control effect; nearly all actives have a fitted effect of over 65% in size
Pol iota confirm – Inhibitors of human DNA polymerase iota, confirmation | shares compounds with Pol kappa inh-1 | Pol iota primer extension, TAMRA/BHQ fluorescence | Potency, µM, usual class: inhibitors | 77% of 1,500 active; note: potency is the fitted concentration of half-maximal effect
GALK inh confirm – confirmation of human galactokinase (GALK) inhibitors; 70% of 150 active; purified GALK, Kinase-Glo ATP depletion luminescence; Potency, µM (titrated, usually from 115 µM), for the others: top-dose activity, negative = inhibition, most hits filed as inhibitors; shares compounds with Pol eta inh-1
Redox cycling – counter-screen for GALK inhibitors: redox cycling H2O2 generation; Potency, µM (highest dose often 115 µM), for the others: top-dose activity change, negative = H2O2 signal, most hits filed as inhibitors; shares compounds with Pol eta inh-1; Phenol red-HRP H2O2 redox cycling, absorbance 600 nm; 40% of 150 active
HEK293 viability – reduces HEK-293 cell viability in GALK counter-screen; Potency, µM (doses to about 46.1 µM), inactives show top-dose activity change, negative = cytotoxicity, hits mostly inhibitors; AID 2547; HEK-293 viability, ATP luminescence (CellTiter-Glo), 24/48 h; 10% of 170 active; shares compounds with Pol eta inh-1; note: potency is the fitted concentration of half-maximal effect; % is set by controls: 0 for no effect and ±100 for the full control effect
Pol kappa inh-2 – Pol kappa (human) inhibition, cherry-pick confirmation; AID 720501; purified Pol-kappa, fluorescent strand-displacement substrate; Potency, µM, hits mostly inhibitors; shares compounds with Pol eta inh-1; 76% of 920 active; note: potency is the fitted concentration of half-maximal effect
Pol eta inh-2 – confirmation of human DNA polymerase eta inhibitors; shares compounds with Pol eta inh-1; Pol eta primer extension, TAMRA/BHQ fluorescence, 10 min; Potency, µM, hits mostly inhibitors; 64% of 2,600 active; AID 720502; note: potency is the fitted concentration of half-maximal effect
Active calls of the source: *; ? = inconclusive; nt = not tested or not shown; [ ] = remark or other dose. Unless noted, calls come from the whole dose curve; as a rule, active = well fitted curve in the direction sought with a large enough effect; inconclusive = small, poorly fitted or top-dose-only effect, or another doubt; inactive = no such curve, though single readings can be large; an effect the other way counts as inactive or inconclusive.

SMILES	Pol beta inh	POLI inh	PI5P4K alpha inh	Pol eta inh-1	WRN helicase inh	Pol kappa inh-1	Pol iota confirm	Pol eta inh-2	others
COc1ccc(CNC(=O)C2CCN(S(=O)(=O)c3ccc4c(c3)CCCN4C(C)=O)CC2)cc1	0%	12%	nt	-22%	nt	-4%[60.1 µM]	nt	nt
COc1ccc(S(=O)(=O)N(C(=O)C(C)C)c2ccc3oc(=O)sc3c2)cc1	-29%	?	nt	-14%	-18%	10%	nt	nt
O=C1C=C(NCc2ccccc2)c2ccccc2C1=O	?	1µM*	2	5.6µM*	?	-9%	42*	85*	GALK inh confirm=21µM*;Redox cycling=17µM*;HEK293 viability=?
COc1ccc(/C=N/Nc2cc(C)nc3ccc(OC)cc23)c(OC)c1	32µM*	?	?	?	13µM*	?	38*	48*
CC(SCc1cc(=O)n2c([nH]c3ccccc32)c1C#N)C(=O)O (stereo not drawn)	-30%	?	?	?	?	?	nt	?
Cc1cc(C)c(NC(=O)CSc2nc(=O)[nH]c3c2CCCC3)c(C)c1	-27%	10%	nt	-25%	nt	-1%[60.1 µM]	nt	nt
Cc1ccc(C(=O)Nc2cccc(S(=O)(=O)N3CCCCC3)c2)cc1S(=O)(=O)N1CCOCC1	nt	84%	3	-7%	-4%	-6%	nt	nt
CN(C)c1ccc(N=Nc2ccc(C(=O)O)cc2)cc1	10µM*	11µM*	?	3.5µM*	?	32µM*	21*	4.3*
Cc1ccnc2nc(C(=O)Nc3nnc(-c4ccc(Cl)cc4)o3)nn12	?	?	0	?	-9%[11.6 µM]	?	42*	?
Cc1cc(=O)n(C(C)C(=O)NCc2ccccc2Cl)c2c1c(C)nn2-c1ccccc1 (stereo not drawn)	-27%	-20%	nt	-15%	nt	-2%	nt	nt
Cc1ccccc1/C=C/c1nc2ccccc2c(=O)[nH]1	22µM*	?	1	?	?	?	47*	85*
CCO/C(=C/c1sc2ccc(OC)cc2[n+]1CCCS(=O)(=O)[O-])CC	-1%	-16%	1	-3%	-4%	-13%	nt	nt
CN(C)c1ccc(/C=C/C=C2/C=Cc3ccccc32)cc1	nt	29%	nt	nt	nt	-2%	nt	nt
C[C@@H]1CC2[C@@H]3C[C@H](F)C4=CC(=O)C(Cl)=C[C@]4(C)[C@@]3(F)[C@H](O)C[C@]2(C)[C@@]1(O)C(=O)CO (stereo partly drawn)	nt	nt	nt	nt	nt	7%[19.4 µM]	nt	nt
O=C(N=Nc1c(O)[nH]c2ccccc12)c1cc(-c2cccs2)[nH]n1	?	?	-16	56µM*	-30%	-30%	67*	nt	Pol kappa inh-2=?
C[C@@H]1[C@H](C)CC[C@@]2(C(=O)O)CC[C@]3(C)C(=CC[C@H]4[C@@]5(C)CC[C@@H](O)C(C)(C)[C@@H]5CC[C@@]43C)[C@@H]12	nt	nt	nt	nt	nt	-14%[12 µM]	nt	nt
CCOc1ccc2c(ccc(/C=C/c3cc(C)c4cccnc4c3O)[n+]2C)c1	nt	?	-85*	20µM*	10µM*	?	19*	21*	Pol kappa inh-2=19*
Cc1cc(/C(N)=N/OC(=O)c2ccc(Cl)cc2)no1	?	7%	2	-11%	-7%	-6%	nt	nt
COc1ccccc1CNC(=O)CCn1cnc2ccccc2c1=O	11µM*	?	nt	50µM*	nt	-3%[60.1 µM]	?	54*	Pol kappa inh-2=?
O=C(O)C(c1ccccc1)N1C(=O)/C(=C\c2ccc(O)c(O)c2)SC1=S (stereo not drawn)	4µM*	?	?	3.2µM*	32µM*	7.1µM*	15*	4.8*	Pol kappa inh-2=2.7*
COc1cc(/C=C2\SC(=Nc3ccc(Cl)c(C(=O)O)c3)NC2=O)c(Br)c(Br)c1O	8.9µM*	22µM*	-106*	18µM*	?	40µM*	67*	?	Pol kappa inh-2=8.4*
COc1cc(O)c(C(C)=O)c(CC(=O)O)c1	16µM*	13µM*	-13	3.2µM*	45µM*	13µM*	17*	8.5*	PGK validate=8.2µM*
Cc1ccc(C2C(C#N)=C(N)Oc3cc4c(cc32)OCO4)cc1 (stereo not drawn)	5%	-7%	0	?	-4%	-2%	nt	nt
CC1Cc2c([nH]c(=O)n(-c3ccccc3)c2=O)O1 (stereo not drawn)	nt	11%	-10	-14%	8%	-14%	nt	nt
Cn1c(SCC(=O)NC2CCS(=O)(=O)C2)nc2ccccc21 (stereo not drawn)	nt	34%	7	2%	-6%	-12%	nt	nt
O=C1C=C(Nc2cccc3cccnc23)c2ccccc2C1=O	?	18µM*	-10	50µM*	-18%[57.1 µM]	?	?	?
O=C(O)c1cccc(-c2ccc(/C=N/NC(=O)c3cccnc3)o2)c1	25µM*	?	-26	10µM*	-24%[57.1 µM]	-42%	?	30*
CC(=O)N1CCN(C(=O)c2cccc(S(=O)(=O)N3c4ccccc4CC3C)c2)CC1 (stereo not drawn)	nt	?	5	-10%	-6%	-17%	nt	nt
O=C(O)CN1C(=O)/C(=C\c2cc(Br)ccc2OCc2ccc(Cl)cc2)SC1=S	?	-6%	?	22µM*	56µM*	-3%	?	48*
